Screening results (PubChem)
TbREL1 primary – TbREL1 inhibition, primary screen; TbREL1 RNA ligation, FRET fluorescence; inhibition, % at 9.66 µM; 89,000 compounds, 0.49% hits; AID 1117264;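 active means inhibition above the mean inhibition across all screened compounds plus 3 SD, cut at about 11% in these data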
TbREL1 confirm – TbREL1 inhibition, confirmation. shares compounds with TbREL1 primary. TbREL1 RNA ligation, FRET fluorescence. inhibition, % at 9.66 µM. 390 compounds, 37% hits;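 active means mean inhibition across replicates above a set limit taken from the earlier primary screen, cut at about 11% in these data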
Hits are given with their value; – = inactive. This excerpt belongs to a sample that is enriched for hits.

SMILES	TbREL1 primary	others
Clc1ccc(Nc2ccc(Cl)nn2)cc1	–
CCCCN(C(=O)Cc1ccc2c(c1)OCCO2)c1c(N)n(CCC)c(=O)[nH]c1=O	–
COc1ccc(C(=O)OCCCc2cc3ccccc3c(=O)o2)cc1	–
CCOc1ccc(C(=O)N2CCn3c2nc2ccccc23)cc1	–
Cc1ccc(Cn2nc(C)c(/C=N/NC(=O)c3cccnc3)c2C)cc1	–
CCO/C(C)=N/Oc1cccc(N(C)C)c1	–
COC(=O)C(NC(C)=O)(Nc1cc(C)ccn1)C(F)(F)F (stereo not drawn)	–
Cc1cccc(NC(=O)c2cccc(Cn3cc(Br)c([N+](=O)[O-])n3)c2)c1C	–
O=C(O)CCC(=O)Nc1cccc2cccnc12	11.4	TbREL1 confirm=–
CN(C)CCCN(C(=O)c1ccc(S(=O)(=O)N(C)C2CCCCC2)cc1)c1nc2ccc(Br)cc2s1	16	TbREL1 confirm=–
O=C(C1CC1)n1ccc2ccc(-c3ccc4ccn(Cc5ccccc5)c4c3)cc21	–
CC1(c2ccc(Cl)cc2)NC(=O)N(CC(=O)N2CCCC2)C1=O (stereo not drawn)	–
COc1ccc(-c2noc(CN(C)Cc3ccccc3)n2)cc1	–
Cc1nc(S/C(=C\c2ccc(-c3ccc(C(=O)O)c(Cl)c3)o2)C(=O)O)n[nH]1	58	TbREL1 confirm=23
CC1CN(Cc2cc(=O)n3ccsc3n2)CC(C)O1 (stereo not drawn)	–
COCCN(C(=O)/C=C/c1ccccc1)c1c(N)n(Cc2ccccc2)c(=O)[nH]c1=O	–
O=C(Nc1ccc([N+](=O)[O-])cc1)Nc1ccc2[nH]c(=O)[nH]c2c1	–
O=C(N/N=C(\c1ccccc1)c1cccnc1)C(O)(c1ccccc1)c1ccccc1	–
CCN(CC)C(=O)O[C@H]1CC[C@@]23CCCN2C(=O)CCC[C@H]3C1	–
O=C(O[C@H]1CC[C@@]23CCCN2C(=O)CCC[C@H]3C1)N1CCOCC1	13.7	TbREL1 confirm=–
Cc1ccc(-n2c(-c3ccccc3)n[nH]c2=S)cc1	–
CC(NC(=O)C1CCCCC1)C(=O)NC1=NCCS1 (stereo not drawn)	–
COc1ccc(-c2nnc(SCC3CCCO3)n2C)cc1 (stereo not drawn)	–
O=C(CN1C(=O)NC(CCc2ccccc2)C1=O)Nc1ccccc1C(F)(F)F (stereo not drawn)	–
CCN1C(=NCc2ccco2)N[C@@H](c2cccc(C(F)(F)F)c2)C(C(=O)OC)=C1C	–
SMILES	TbREL1 primary	others
O=C(Oc1ccc(Br)cc1C(=S)N1CCCC1)c1ccccc1F	–
O=c1cc2oc3cc(O)c(O)cc3c(-c3ccccc3[N+](=O)[O-])c-2cc1O	20.9	TbREL1 confirm=25.5
O=C(CN1C(=O)c2ccccc2C1=O)NC(Cc1ccccc1)C(=O)O (stereo not drawn)	–
COc1ccc(-n2nnnc2C2c3ccccc3C(=O)N2C2CCN(Cc3ccccc3)CC2)cc1 (stereo not drawn)	–
Cc1cc(=O)c(C(=O)O)nn1-c1ccccc1[N+](=O)[O-]	–
Cc1cc(=O)[nH]c(SCC(=O)c2ccc(C)c(C)c2)n1	–
CSc1nnc(NC(=O)c2cc3ccccc3oc2=O)s1	–
COc1ccc(OCCN2CCN(S(=O)(=O)c3ccccc3C#N)CC2)cc1	–
C=CCN([C@@H](CC(C)C)C(=O)OC)S(=O)(=O)N(CC=C)[C@@H](CC(C)C)C(=O)OC	–
